From PubChem BioAssay (Tox21)
Records with an inconclusive call do not appear. A call without a number means that no potency is given here. Unmarked numbers belong to inactive results. Calls of active or inactive are those of the source. Calls follow the shape of the dose curve; as a rule, active = well fitted cell-killing curve with a large enough effect in the repeat runs; inconclusive = weak or mixed curves, or effect the other way; inactive = flat fitted curve, though single readings scatter.

assay: cAMP Responsive Elements (CRE) small molecule antagonists, cell-based qHTS assay: qHTS cell viability counter screen (AID 2060913); details: CRE-bla HEK293T viability, CellTiter-Glo luminescence, 5 h; series mostly up to 92.4 µM; also: nearly all actives have a fitted effect of over 40% in size
Method in brief: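 Cytotoxicity read in the same wells as the CRE-bla HEK293T antagonist assay: after 3 h compound with 0.25 uM NKH477 final and 2 h beta-lactamase substrate, CellTiter-Glo luminescence measured.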

Structure (SMILES)	viability change, negative = cytotoxic	Potency
O=C(OC[C@H]1O[C@@H](OC(=O)c2cc(O)c(O)c(OC(=O)c3cc(O)c(O)c(O)c3)c2)[C@H](OC(=O)c2cc(O)c(O)c(OC(=O)c3cc(O)c(O)c(O)c3)c2)[C@@H](OC(=O)c2cc(O)c(O)c(OC(=O)c3cc(O)c(O)c(O)c3)c2)[C@@H]1OC(=O)c1cc(O)c(O)c(OC(=O)c2cc(O)c(O)c(O)c2)c1)c1cc(O)c(O)c(OC(=O)c2cc(O)c(O)c(O)c2)c1	-4.21% [at 18.9 µM]	–
Nc1[nH]c(=O)ncc1F	–	inactive
CCCCCCCCCCCCOCCO	–	inactive
CC(C)(C)NCC(O)COc1cccc2c1CCC(=O)N2 (stereo not given)	–	inactive
Brc1cc(Br)cc(Br)c1	–	inactive
CC(C)CCOCc1ccccc1	–	inactive
O=C(O)CCc1ccccc1	–	inactive
CC(C)(C)c1ccc(C(O)CCCN2CCC(C(O)(c3ccccc3)c3ccccc3)CC2)cc1 (stereo not given)	–	inactive
CN(C)CC/C=C1\c2ccccc2COc2ccccc21	–	inactive
COS(C)(=O)=O	–	inactive
CC(C)(C)c1cc(CO)cc(C(C)(C)C)c1O	–	inactive
C=C[C@H]1CN2CC[C@H]1C[C@@H]2[C@@H](O)c1ccnc2ccc(OC)cc12	–	inactive
C=C1CC[C@H]2C[C@@H]1C2(C)C	–	inactive
C#C[C@]1(O)CC[C@H]2[C@@H]3CCC4=CC(=O)CC[C@@H]4[C@H]3CC[C@@]21C	–	inactive
CCOC(=O)[C@H](CCc1ccccc1)N[C@H]1CCc2ccccc2N(CC(=O)O)C1=O	–	inactive
CN1C(=O)N(C)C(O)C1O (stereo not given)	–	inactive
CC(O)CN(CCCN(C)C)CCCN(C)C (stereo not given)	–	inactive
CCCCCCCCCCC(=O)O	–	inactive
[O-][n+]1cccc(CO)c1	–	inactive
CC1=CC(=O)NS(=O)(=O)O1	–	inactive

Structure (SMILES)	viability change, negative = cytotoxic	Potency
CN(C)C(=O)Nc1ccccc1	–	inactive
CCCCCCC(CO)CCCC (stereo not given)	–	inactive
CCCCN(C)C	–	inactive
CC[N+](CC)(CC)Cc1ccccc1	–	inactive
Oc1ccc2ccccc2c1	–	inactive
O=C1C(c2[nH]c3ccccc3c2O)=Nc2ccccc21	–	inactive
CCC(CO)(CO)COCC(CC)(CO)CO	–	inactive
COC(=O)c1cccc(C(=O)OC)c1	–	inactive
c1ccc2c(c1)c1cccc3ccc4cccc2c4c31	–	inactive
COC(=O)CCCCC(=O)OC	–	inactive
C=COCC(C)C	–	inactive
CCCCN(CCO)CCCC	–	inactive
O=C(NS(=O)(=O)/C=C/c1cccs1)c1ccc(F)cc1Br	–	inactive
CC(C)COC(=O)c1ccccc1O	–	inactive
CCCCCCCCOS(=O)(=O)O	–	inactive
Nc1ccc(S(=O)(=O)Nc2ccccn2)cc1	–	inactive
CC(C)CCCC(C)CCCC(C)CCCCC(C)CCCC(C)CCCC(C)C (stereo not given)	–	inactive
CCCOc1ccccc1-c1nc2n[nH]nc2c(=O)[nH]1	–	inactive
CCCCCCC(C)Nc1ccc(Nc2ccccc2)cc1 (stereo not given)	–	inactive
CCC(O)C(C)(C)C (stereo not given)	–	inactive

assay: cAMP Responsive Elements (CRE) small molecule agonists, cell-based qHTS assay: qHTS cell viability counter screen (AID 2060914); details: CRE-bla HEK293T viability, CellTiter-Glo luminescence, 5 h; series mostly up to 92.4 µM;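 also: viability read after 3 h of compound exposure; nearly all actives have a fitted effect of over 50% in size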
Method in brief: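 Cells are seeded and incubated 18 h, treated with compounds in DMSO for 3 h, read for the bla reporter, then given CellTiter-Glo; luminescence is measured after 30 min at room temperature.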

Structure (SMILES)	activity change, negative = cytotoxicity	Potency
O=C(OC[C@H]1O[C@@H](OC(=O)c2cc(O)c(O)c(OC(=O)c3cc(O)c(O)c(O)c3)c2)[C@H](OC(=O)c2cc(O)c(O)c(OC(=O)c3cc(O)c(O)c(O)c3)c2)[C@@H](OC(=O)c2cc(O)c(O)c(OC(=O)c3cc(O)c(O)c(O)c3)c2)[C@@H]1OC(=O)c1cc(O)c(O)c(OC(=O)c2cc(O)c(O)c(O)c2)c1)c1cc(O)c(O)c(OC(=O)c2cc(O)c(O)c(O)c2)c1	-4.58% [at 18.9 µM]	–
Nc1[nH]c(=O)ncc1F	–	inactive
CCCCCCCCCCCCOCCO	–	inactive
CC(C)(C)NCC(O)COc1cccc2c1CCC(=O)N2 (stereo not given)	–	inactive
Brc1cc(Br)cc(Br)c1	–	inactive
CC(C)CCOCc1ccccc1	–	inactive
O=C(O)CCc1ccccc1	–	inactive
CC(C)(C)c1ccc(C(O)CCCN2CCC(C(O)(c3ccccc3)c3ccccc3)CC2)cc1 (stereo not given)	–	inactive
CN(C)CC/C=C1\c2ccccc2COc2ccccc21	–	inactive
COS(C)(=O)=O	–	inactive
CC(C)(C)c1cc(CO)cc(C(C)(C)C)c1O	–	inactive
C=C[C@H]1CN2CC[C@H]1C[C@@H]2[C@@H](O)c1ccnc2ccc(OC)cc12	–	inactive
C=C1CC[C@H]2C[C@@H]1C2(C)C	–	inactive
C#C[C@]1(O)CC[C@H]2[C@@H]3CCC4=CC(=O)CC[C@@H]4[C@H]3CC[C@@]21C	–	inactive
CCOC(=O)[C@H](CCc1ccccc1)N[C@H]1CCc2ccccc2N(CC(=O)O)C1=O	–	inactive
CN1C(=O)N(C)C(O)C1O (stereo not given)	–	inactive
CC(O)CN(CCCN(C)C)CCCN(C)C (stereo not given)	–	inactive
CCCCCCCCCCC(=O)O	–	inactive
[O-][n+]1cccc(CO)c1	–	inactive
CC1=CC(=O)NS(=O)(=O)O1	–	inactive

Structure (SMILES)	activity change, negative = cytotoxicity	Potency
CN(C)C(=O)Nc1ccccc1	–	inactive
CCCCCCC(CO)CCCC (stereo not given)	–	inactive
CCCCN(C)C	–	inactive
CC[N+](CC)(CC)Cc1ccccc1	–	inactive
Oc1ccc2ccccc2c1	–	inactive
O=C1C(c2[nH]c3ccccc3c2O)=Nc2ccccc21	–	inactive
CCC(CO)(CO)COCC(CC)(CO)CO	–	inactive
COC(=O)c1cccc(C(=O)OC)c1	–	inactive
c1ccc2c(c1)c1cccc3ccc4cccc2c4c31	–	inactive
COC(=O)CCCCC(=O)OC	–	inactive
C=COCC(C)C	–	inactive
CCCCN(CCO)CCCC	–	inactive
O=C(NS(=O)(=O)/C=C/c1cccs1)c1ccc(F)cc1Br	–	inactive
CC(C)COC(=O)c1ccccc1O	–	inactive
CCCCCCCCOS(=O)(=O)O	–	inactive
Nc1ccc(S(=O)(=O)Nc2ccccn2)cc1	–	inactive
CC(C)CCCC(C)CCCC(C)CCCCC(C)CCCC(C)CCCC(C)C (stereo not given)	–	inactive
CCCOc1ccccc1-c1nc2n[nH]nc2c(=O)[nH]1	–	inactive
CCCCCCC(C)Nc1ccc(Nc2ccccc2)cc1 (stereo not given)	–	inactive
CCC(O)C(C)(C)C (stereo not given)	–	inactive
